Source: PubChem
Hits are enriched below; roughly 9.3% of the tested compounds scored in any of these assays.
Sm TGR inh – qHTS Assay for the Inhibitors of Schistosoma Mansoni Peroxiredoxins. purified TGR, DTNB reduction, TNB absorbance 405 nm. Potency, µM (series often up to 114 µM), usual class: inhibitors. actives 3% (n = 360,000). AID 485364, 2010; note: nearly all actives have a fitted effect of over 60% in size
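First, TGR (20 nM dispensed) and NADPH were mixed with compound. Second, a 15 min room-temperature incubation followed. Third, further NADPH and then DTNB were added to start the reaction. Finally, TNB absorbance was monitored kinetically.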
FMDV antiviral – High Throughput Screening for Foot and Mouth Disease Virus Antivirals; FMDV antiviral cell-based qHTS; Potency, µM (doses to about 57.9 µM), most hits filed as inhibitors; actives 1.2% (n = 410,000); AID 1159524, 2015; calls by dose curve; tested in HEK293T cells; note: read-out not given here; nearly all actives have a fitted effect of over 45% in size
VACV mCherry inh – qHTS for Stage-Specific Inhibitors of Vaccinia Orthopoxvirus: mCherry Reporter Primary qHTS. Vaccinia virus mCherry reporter infection, fluorescence. Potency, µM (top dose mostly 36.5 µM), most hits filed as inhibitors. actives 0.63% (n = 310,000). AID 720579, 2013; calls by dose curve; tested in A549 cells; note: nearly all actives have a fitted effect of over 35% in size
HCV inh – qHTS Assay for Inhibitors of Hepatitis C Virus (HCV). Huh7.5.1 HCVcc-Cre infection, luciferase reporter, 44 h. Potency, µM (doses to about 41.8 µM), usual class: inhibitors. actives 3.4% (n = 340,000)
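A cell-based infection assay in which seeded cells (1,000 per well) receive test compound after 4 h, are inoculated with HCVcc-Cre at approximately 0.5 moi, and are incubated 44 h before luminescence detection.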
Vaccinia Venus – qHTS for Stage-Specific Inhibitors of Vaccinia Orthopoxvirus: Venus Reporter Primary qHTS | Vaccinia virus Venus reporter expression, fluorescence | Potency, µM (top dose mostly 36.5 µM), usual class: inhibitors | actives 0.46% (n = 330,000) | AID 720580, 2013; calls by dose curve; tested in A549 cells; note: nearly all actives have a fitted effect of over 30% in size
HCMV inh – qHTS Assay for inhibitors of the human cytomegalovirus (HCMV); HFF cells, HCMV-luciferase reporter, 72 h; active compounds read low; activity change, negative = inhibition, % at 57.5 µM; actives 4.5% (n = 410,000); AID 1259415, 2018; in the data active = activity change below about -60%; inconclusive = no clear call, values can overlap the other calls; inactive = above about -39%
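Luciferase read-out from HCMV-luciferase-infected HFFs (MOI 1 PFU/cell) 72 h post infection at 37C; compounds added after 16 h cell attachment; activity normalized between buffer-only basal and Salinomycin (10uM) inhibitor controls.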
Of the large screens only hits and unclear results are named; the others gave an inactive call. Unless noted, calls come from the whole dose curve; as a rule, active = well fitted curve in the direction sought with a large enough effect; inconclusive = small, poorly fitted or top-dose-only effect, or another doubt; inactive = no such curve, though single readings can be large; an effect the other way counts as inactive or inconclusive.

Cc1cc(C)c(NS(=O)(=O)c2cccc3cccnc23)c(C)c1	none
CCOc1ccccc1CNC(=O)C1CCN(C(=O)N2CC(CC)Oc3ccc(C)cc32)CC1 (configuration not stated)	FMDV antiviral 35µM (no result: HCV inh)
Cn1nc(-c2ccccc2)cc1NC(=O)c1ccccc1	none
CC(C)Cn1c(SCC(=O)NC2CC2)nc2ccc(Cl)cc2c1=O	none (no result: Sm TGR inh, HCV inh)
COc1cc(C(=O)OCC(=O)Nc2ccc(N3CCOCC3)cc2)ccc1OCC(C)C	Sm TGR inh 50µM
O=C(NCCc1csc(-c2ccc(C(F)(F)F)cc2)n1)c1ccc(F)c(F)c1	FMDV antiviral 20µM, HCMV inh -63 (no result: HCV inh)
CC(=O)c1ccc(NC(=O)CSc2nnc(-c3ccco3)c(-c3ccco3)n2)cc1	Sm TGR inh 2.8µM, HCV inh inconclusive
Cc1nn(C)c2ncc(C(=O)c3cc(F)ccc3O)cc12	FMDV antiviral inconclusive (no result: VACV mCherry inh)
Cn1c(-c2ccc(Br)o2)nc2ccccc21	Sm TGR inh 18µM, Vaccinia Venus inconclusive
CCOC(=O)Nc1cc(NC(=O)OCC)ncn1	none (no result: Sm TGR inh)
O=C(O)COc1ccccc1C1C2C(=O)N(c3ccccc3)C(=O)C2ON1c1ccccc1 (configuration not stated)	Sm TGR inh 22.4µM
FC(F)(F)c1ccc(-c2nnc(-c3ccccn3)c(-c3ccccn3)n2)nc1	none
COc1ccc(C2CC(=O)N(C)c3ccccc3S2)cc1OC (configuration not stated)	none
Oc1ccc(N2CCN(C(=S)NCCc3ccccc3)CC2)cc1	HCV inh inconclusive, Vaccinia Venus inconclusive, HCMV inh -70
COC(=O)NCC(c1cccnc1)N1CCN(c2ccccc2F)CC1 (configuration not stated)	none
CCCCC(=O)NC(c1ccc(N(CC)CC)cc1)c1ccc2cccnc2c1O (configuration not stated)	VACV mCherry inh inconclusive, HCV inh 1.41µM, Vaccinia Venus inconclusive, HCMV inh -95.7
COc1ccc(C(=O)Nc2ccccc2)cc1S(=O)(=O)NCc1ccco1	Sm TGR inh 44.7µM
COc1cc(NC(=S)N2CCN(S(=O)(=O)c3ccc(F)cc3)CC2)cc(OC)c1	none
Cc1cc(C)cc(N(CC(=O)NC2CCCCC2)C(=O)c2ccc(C)s2)c1	HCV inh 11µM (no result: FMDV antiviral)
Cc1noc(C)c1COC(=O)c1cccc(S(=O)(=O)N2CCCCCC2)c1	FMDV antiviral inconclusive, VACV mCherry inh inconclusive, HCV inh 2.24µM, Vaccinia Venus inconclusive
COc1ccccc1Nc1c2c(nc3ccc(NC(=O)c4cccc(F)c4)cc13)CCCC2	FMDV antiviral 32µM, VACV mCherry inh 11µM, Vaccinia Venus inconclusive, HCMV inh -107 (no result: HCV inh)
O=[N+]([O-])c1cc(S(=O)(=O)Nc2ccccc2)ccc1N1CCN(c2ccccc2)CC1	FMDV antiviral inconclusive, VACV mCherry inh inconclusive, HCV inh 13µM, Vaccinia Venus inconclusive
O=C(O)CCc1ccc(-c2ccccc2)n1-c1cccc(Br)c1	Sm TGR inh 15.8µM (no result: HCV inh)
O=C(C[n+]1ccc2ccccc2c1)c1ccccc1	none
Cc1cccn2c(=O)c(C=O)c(Sc3ncccn3)nc12	Sm TGR inh 22.4µM, FMDV antiviral inconclusive, HCV inh inconclusive
O=C(Cc1csc(-c2ccccc2)n1)NCc1ccc(F)cc1	HCV inh inconclusive
Cc1ccc(S(=O)(=O)c2nc(S(C)(=O)=O)sc2N2CCN(C)CC2)cc1	HCMV inh -104 (no result: VACV mCherry inh, Vaccinia Venus)
COc1ccc(NC(=O)Cn2nnc(-c3ccccc3NC(=O)c3cccs3)n2)cc1	HCV inh inconclusive, Vaccinia Venus inconclusive (no result: VACV mCherry inh)
Cc1cnc(C)cn1	none (no result: Sm TGR inh, FMDV antiviral, HCV inh, HCMV inh)
NC(=O)C1CNc2ccccc2O1 (configuration not stated)	none (no result: VACV mCherry inh)
O=C(Nc1ccc2c(c1)OCO2)C1CC(=O)N(c2ccc(F)cc2)C1 (configuration not stated)	none
Cc1c(Br)c(O)c(Br)c(O)c1/C=N/n1c(-c2ccccc2)n[nH]c1=S	Sm TGR inh 35µM (no result: HCMV inh)
CCN1CC=C(c2c[nH]c3ccccc23)CC1	VACV mCherry inh inconclusive, HCV inh 10µM, Vaccinia Venus inconclusive
O=c1c(C(c2ccc(O)cc2)c2c(O)nc3n(c2=O)CCS3)c(O)nc2n1CCS2	Sm TGR inh 10µM (no result: VACV mCherry inh)
Fc1ccc(NC(=S)Nc2ccccc2OC(F)F)cc1Cl	VACV mCherry inh inconclusive, HCV inh inconclusive, Vaccinia Venus inconclusive, HCMV inh inconclusive
CSc1cccc(NC(=O)C2CCCN(S(=O)(=O)c3ccc(F)cc3)C2)c1 (configuration not stated)	HCV inh inconclusive, Vaccinia Venus inconclusive (no result: VACV mCherry inh)
CCN(CC)CCn1c(=N)n(CC(O)COc2cccc(C)c2)c2ccccc21 (configuration not stated)	FMDV antiviral inconclusive, VACV mCherry inh inconclusive, HCV inh 6.3µM, HCMV inh inconclusive
Cc1cc2oc(=O)c(CC(=O)NCCCN(C)C)c(C)c2c2occ(C(C)(C)C)c12	Sm TGR inh inconclusive, VACV mCherry inh 13µM, HCV inh 10µM, Vaccinia Venus inconclusive (no result: HCMV inh)
CC(=O)COc1ccc2c(-c3cccc([N+](=O)[O-])c3)cc(=O)oc2c1	none (no result: Sm TGR inh, VACV mCherry inh, Vaccinia Venus)
CCn1c(=NC(=O)c2ccc3c(c2)OCCO3)sc2c(C)ccc(OC)c21	FMDV antiviral inconclusive (no result: HCV inh)
Cc1nn(C(C)C(=O)NCc2ccco2)c(C)c1[N+](=O)[O-] (configuration not stated)	none (no result: VACV mCherry inh, Vaccinia Venus)
COC(=O)[C@H](Cc1ccc(O)cc1)NC(=O)Cn1cnc2c(SC)nc(N)nc21	none (no result: Sm TGR inh)
COc1cccc(C(=O)NCC(c2ccc(N(C)C)cc2)N2CCc3ccccc32)c1 (configuration not stated)	HCMV inh -68 (no result: HCV inh)
CCCCOc1cccc(C(=O)Nc2ccc(NC(=O)c3cccs3)cc2)c1	HCV inh inconclusive, Vaccinia Venus inconclusive, HCMV inh -89
NC(=O)c1ccc(N2CCCCCC2)c([N+](=O)[O-])c1	HCMV inh -60
O=C(O)c1cccc(S(=O)(=O)Nc2ccc(O)c(Sc3nc4ccccc4s3)c2)c1	none
Cc1ccc(N2C(=O)C3ON(c4ccccc4)C(c4ccncc4)C3C2=O)cc1 (configuration not stated)	Sm TGR inh 15.8µM (no result: VACV mCherry inh, Vaccinia Venus)
Cn1c(=O)c(=O)n(C)c2cc(S(=O)(=O)N3CCC(N4CCCCC4)CC3)ccc21	none (no result: Sm TGR inh, VACV mCherry inh, Vaccinia Venus)
Cc1ccc(Nc2c3c(nc4nncn24)CCC3)cc1C	HCMV inh -88.1 (no result: HCV inh)
CC(C)CCN1CCN(Cc2c(F)cccc2Cl)CC1CCO (configuration not stated)	none (no result: VACV mCherry inh, Vaccinia Venus)
